Experimental data taken from PubChem BioAssay (NCATS).
Results filed as inconclusive are left out. Active and inactive are the calls of the source. Unless noted, calls come from the whole dose curve.

Assay: Validation of Assay for Modulators of Lamin A Splicing (AID 1459; active = well fitted curve in the direction sought with a large enough effect in the signal ratio; the % refers to the signal ratio;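 note: cells exposed to compound for two days before reading; 0% is about no effect; ratio rise marks activators and ratio drop marks inhibitors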)
Settings: Lamin A splicing dual RFP/GFP fluorescence reporter; series mostly up to 9.22 µM
In short: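 HeLa S3 lamin A-EGFP/DsRed2 stable clone, 600 cells/well, Opti-MEM 2% FBS; compounds by pin tool; 48 hrs, 37 °C/5% CO2; Acumen 488 nm scan, objects 10-100 um; GFP/RFP intensity ratio.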
With CC(C)NCC(O)c1ccc(NS(C)(=O)=O)cc1 (stereo unspecified) the outcome was “inactive”.
For CCN(CC)CC#CCOC(=O)C(O)(c1ccccc1)C1CCCCC1 (stereo unspecified), the outcome was “inactive”.
With CCCCS(=N)(=O)CCC(N)C(=O)O (stereo unspecified) the outcome was “inactive”.
In the case of CCN1CCCC1CNC(=O)c1cc(S(N)(=O)=O)ccc1OC (stereo unspecified), the outcome is reported as “inactive”.
In the case of OCc1ccc(-c2nn(Cc3ccccc3)c3ccccc23)o1, the outcome is reported as “inactive”.
For O=C(O)C1CCCN(CCC=C(c2ccccc2)c2ccccc2)C1 (stereo unspecified), the outcome was “inactive”.
In the case of CC1=C(C(=O)O)N2C(=O)[C@@H](NC(=O)C(N)c3ccccc3)[C@H]2SC1 (stereo partly specified), the outcome is reported as “inactive”.

Assay: qHTS Assay for Lipid Storage Modulators (AID 1519); note: % is set by controls: 0 for no effect and ±100 for the full control effect
Settings: Drosophila S3 cells, BODIPY lipid droplet/cell ratio, laser cytometry; at 25.7 µM (top of the series); cells loaded with oleic acid
In short: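 Cells seeded at 5,000 per well were treated with compounds over a concentration series and loaded with oleic acid (400 uM, as added). Lipid droplet fluorescence (488 nm excitation, 500-530 nm channel) was read by laser-scanning cytometry and normalized to 20 uM Triacsin C.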
For Nc1[nH]c(=O)ncc1F, the activity change, negative = inhibition was 0.855% (inactive).
In the case of Clc1ccccc1CN1CCc2sccc2C1, the activity change, negative = inhibition is reported as -0.65% (inactive).
With CCCCOc1ccc(CC(=O)NO)cc1 the activity change, negative = inhibition was 0.283% (inactive).
In the case of CCCOc1ccc(C(=O)OCCN(CC)CC)cc1N, the activity change, negative = inhibition is reported as -0.0947% (inactive).
